Values without a mark were called inactive. Inconclusive results are not listed. A call without a number means that no potency is given here. The source made the active and inactive calls. Unless noted, the call rests on the fitted dose curve; in most records, active means well fitted curve in the direction sought with a large enough effect in the repeat runs; inconclusive means weak or mixed curves; inactive means no such curve, though single readings can be large; an effect the other way counts as inactive or inconclusive.
What was measured:
[1] = target: Thyrotropin receptor (Homo sapiens) (UniProt P16473); experiment: qHTS assay to identify small molecule antagonists of the thyroid stimulating hormone receptor (TSHR) signaling pathway (AID 1259385; calls by dose curve; further: nearly all actives have a fitted effect of over 20% in size)
How it was run: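 TSHR-HEK293 cells were plated and held 18 h at 37C/5% CO2, then given compound plus Ro20-1724 and stimulated with TSH at 1.5 ng/mL final. After 30 min at room temperature, cAMP was detected with cAMP-d2/anti-cAMP-cryptate (1 h) by fluorescence.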

[2] = qHTS assay to identify small molecule agonists of the estrogen receptor alpha (ER-alpha) signaling pathway in the presence of an antagonist - cell viability counter screen (AID 1259386);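 further: cells exposed to compounds for 22 h at 37 °C before the viability read; nearly all actives have a fitted effect of over 30% in size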; further: potency means the concentration at half of the fitted maximal effect
How it was run: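 Cell viability in VM7Luc4E2 cells (endogenous full-length ER-alpha) measured by CellTiter-Fluor fluorescence in the same wells as the luciferase screen. Cells pre-cultured 5 days in charcoal-stripped serum, then treated 22 h with compounds at 15 concentrations plus 10.0nM ICI-182,780.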

[3] = target: Progesterone receptor (Homo sapiens) (UniProt P06401); experiment: qHTS assay to identify small molecule agonists of the progesterone receptor (PR) signaling pathway (AID 1346784; calls by dose curve; further: nearly all actives have a fitted effect of over 30% in size)
How it was run: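 PR-UAS-bla HEK 293T cells carrying a UAS-driven beta-lactamase reporter were seeded in medium with 2% charcoal-stripped FBS, preincubated 6 hr at 37C, then exposed to compounds in DMSO for 16 hr; agonism was read by LiveBLAzer B/G FRET fluorescence.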

[4] = qHTS assay to identify small molecule antagonists of the progesterone receptor (PR) signaling pathway - cell viability counter screen (AID 1346798); further: nearly all actives have a fitted effect of over 50% in size; further: potency means the concentration at half of the fitted maximal effect
How it was run: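 PR-UAS-bla HEK293T cells in medium with 2% charcoal-stripped FBS were treated with compounds plus R5020 for 16 hr at 37C. Cell viability was then read by CellTiter-Glo luminescence after 30 min at room temperature in the same wells.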

[5] = qHTS assay to identify small molecule antagonists of the TGF-beta/Smad signaling pathway - cell viability counter screen (AID 1346824); further: nearly all actives have a fitted effect of over 50% in size
How it was run: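 SBE-bla HEK 293T cells were plated overnight at 37 C, then given compounds in DMSO plus TGF-beta1 (added as 0.25 ng/mL solution) for 5 hr. After the bla read, CellTiter-Glo was added to the same wells and luminescence read after 30 min at room temperature.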

[6] = qHTS assay to identify small molecule agonists of the TGF-beta/Smad signaling pathway - cell viability counter screen (AID 1346829); further: top concentration of the series differs between compounds; nearly all actives have a fitted effect of over 45% in size
How it was run: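 Compound-treated SBE-bla HEK 293T cells (5 hr, 37 C) were assessed for viability with CellTiter-Glo in parallel with the reporter read.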

[7] = qHTS assay to identify small molecule agonists of the TGF-beta/Smad signaling pathway (AID 1346859; active means well fitted activation curve with a large enough effect in the signal ratio in the repeat runs, not every such curve was filed as active; the % refers to the signal ratio; further: series mostly up to about 77 µM)
How it was run: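 HEK 293T cells stably carrying a beta-lactamase reporter driven by the Smad binding element were seeded overnight, exposed to DMSO-dissolved compounds for 5 hr at 37 C, 5% CO2, then loaded with FRET substrate for 2 hr at room temperature.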

[8] = target: Thyrotropin-releasing hormone receptor (Homo sapiens) (UniProt P34981); experiment: qHTS assay to identify small molecule antagonists of the thyrotropin-releasing hormone receptor (TRHR) signaling pathway (AID 1346877; active means well fitted inhibition curve with a large enough effect in the repeat runs, not every such curve was filed as active; further: series mostly up to about 51 µM)
How it was run: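 TRHR-expressing HEK293 cells loaded with calcium dye for 2 h at 37 C; compounds pre-incubated 5 min at room temperature before TRH challenge at 1 nM final. Intracellular calcium fluorescence read kinetically for 3 min; 15 concentrations in triplicate.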

[9] = qHTS assay to identify small molecule agonists of the progesterone receptor (PR) signaling pathway - cell viability counter screen (AID 1346799; calls by dose curve; further: nearly all actives have a fitted effect of over 45% in size; further: potency means the concentration at half of the fitted maximal effect)
How it was run: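 PR-UAS-bla HEK293T cells, 3,000 per well in medium with 2% charcoal-stripped FBS, were preincubated 6 hr at 37C, then exposed to compounds for 16 hr; viability was read as CellTiter-Glo luminescence after 30 min at room temperature.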

[10] = target: Progesterone receptor (Homo sapiens) (UniProt P06401); experiment: qHTS assay to identify small molecule antagonists of the progesterone receptor (PR) signaling pathway (AID 1346795; active means well fitted inhibition curve with a large enough effect in the signal ratio in the repeat runs, not every such curve was filed as active; the % refers to the signal ratio; further: potency means the concentration at half of the fitted maximal effect)
How it was run: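 PR-UAS-bla HEK293T cells carrying a UAS-driven beta-lactamase reporter were plated in medium with 2% charcoal-stripped FBS and rested 6 hr at 37C. Compounds were added with 1 nM R5020 (final) for 16 hr, then FRET substrate loaded 2 hr at room temperature.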

Thyrotropin receptor (Homo sapiens), sequence (P16473 whole entry, looked up): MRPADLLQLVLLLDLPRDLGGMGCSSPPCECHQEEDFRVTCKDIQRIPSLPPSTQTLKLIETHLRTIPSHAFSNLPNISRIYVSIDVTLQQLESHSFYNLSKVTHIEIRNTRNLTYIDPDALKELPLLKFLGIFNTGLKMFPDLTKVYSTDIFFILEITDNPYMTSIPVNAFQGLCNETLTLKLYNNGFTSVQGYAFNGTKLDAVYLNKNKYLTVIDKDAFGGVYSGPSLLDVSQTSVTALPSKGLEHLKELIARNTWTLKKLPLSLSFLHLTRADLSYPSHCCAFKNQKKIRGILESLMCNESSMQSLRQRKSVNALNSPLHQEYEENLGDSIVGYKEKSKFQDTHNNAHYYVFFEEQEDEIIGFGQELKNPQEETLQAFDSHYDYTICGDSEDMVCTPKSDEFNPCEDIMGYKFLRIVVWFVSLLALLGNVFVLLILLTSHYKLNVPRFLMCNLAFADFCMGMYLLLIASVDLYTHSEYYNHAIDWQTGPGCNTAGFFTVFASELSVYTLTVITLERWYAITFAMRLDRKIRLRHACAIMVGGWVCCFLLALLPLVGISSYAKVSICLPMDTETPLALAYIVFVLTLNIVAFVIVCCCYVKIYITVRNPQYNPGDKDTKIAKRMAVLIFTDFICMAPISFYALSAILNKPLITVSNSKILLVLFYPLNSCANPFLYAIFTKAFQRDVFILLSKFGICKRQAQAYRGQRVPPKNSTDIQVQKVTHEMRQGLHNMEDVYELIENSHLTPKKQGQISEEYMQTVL
Progesterone receptor (Homo sapiens), sequence (P06401 whole entry, looked up): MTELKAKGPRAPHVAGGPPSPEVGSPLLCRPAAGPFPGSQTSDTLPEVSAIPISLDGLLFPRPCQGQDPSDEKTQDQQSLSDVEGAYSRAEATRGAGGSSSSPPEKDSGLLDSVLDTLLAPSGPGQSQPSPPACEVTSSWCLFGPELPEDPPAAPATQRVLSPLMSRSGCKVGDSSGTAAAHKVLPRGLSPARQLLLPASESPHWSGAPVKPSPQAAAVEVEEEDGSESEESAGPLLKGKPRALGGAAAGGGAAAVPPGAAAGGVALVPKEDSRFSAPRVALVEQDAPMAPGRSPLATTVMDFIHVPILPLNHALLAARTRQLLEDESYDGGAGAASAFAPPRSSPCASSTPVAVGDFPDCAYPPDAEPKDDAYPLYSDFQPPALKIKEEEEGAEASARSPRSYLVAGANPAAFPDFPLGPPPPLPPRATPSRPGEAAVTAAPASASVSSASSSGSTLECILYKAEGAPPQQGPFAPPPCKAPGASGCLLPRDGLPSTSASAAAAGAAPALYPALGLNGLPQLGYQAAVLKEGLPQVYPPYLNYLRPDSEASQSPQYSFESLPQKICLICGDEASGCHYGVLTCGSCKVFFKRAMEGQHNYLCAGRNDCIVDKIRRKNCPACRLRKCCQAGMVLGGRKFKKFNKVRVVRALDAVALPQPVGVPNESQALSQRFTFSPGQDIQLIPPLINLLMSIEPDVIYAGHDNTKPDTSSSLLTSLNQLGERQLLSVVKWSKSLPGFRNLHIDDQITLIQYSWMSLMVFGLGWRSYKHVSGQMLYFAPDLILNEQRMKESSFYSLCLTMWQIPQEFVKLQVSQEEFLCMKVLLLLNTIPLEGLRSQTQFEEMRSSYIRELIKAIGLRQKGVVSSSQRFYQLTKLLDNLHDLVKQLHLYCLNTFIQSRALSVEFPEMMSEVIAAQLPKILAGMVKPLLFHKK
Thyrotropin-releasing hormone receptor (Homo sapiens), sequence (P34981 whole entry, looked up): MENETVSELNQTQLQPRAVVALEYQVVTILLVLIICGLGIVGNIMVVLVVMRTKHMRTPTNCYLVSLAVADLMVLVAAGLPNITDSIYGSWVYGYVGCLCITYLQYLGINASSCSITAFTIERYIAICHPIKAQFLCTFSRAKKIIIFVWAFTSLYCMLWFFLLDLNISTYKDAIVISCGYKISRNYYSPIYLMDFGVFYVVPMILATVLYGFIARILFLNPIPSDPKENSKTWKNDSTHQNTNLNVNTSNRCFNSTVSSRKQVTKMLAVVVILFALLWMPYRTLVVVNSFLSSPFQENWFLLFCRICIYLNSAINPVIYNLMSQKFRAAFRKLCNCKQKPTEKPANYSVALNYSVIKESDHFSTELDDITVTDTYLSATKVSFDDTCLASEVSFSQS

NCCOCCOCCN
Potency [1]: inactive
Potency [2]: inactive
Potency [3]: inactive
Potency [4]: 15.4 µM (active)
outcome [5]: inactive
outcome [6]: inactive
outcome [7]: inactive
outcome [8]: inactive

c1ccc(CCNc2nc(-c3ccccc3)cs2)cc1
Potency [1]: inactive
Potency [2]: inactive
Potency [3]: inactive
Potency [9]: inactive
outcome [5]: inactive
outcome [6]: inactive
outcome [8]: inactive

Cc1c(-c2cccnc2)c2ccccc2n1CCCCC(=O)O
Potency [1]: inactive
Potency [2]: inactive
Potency [3]: inactive
Potency [4]: inactive
Potency [9]: inactive
outcome [5]: inactive
outcome [6]: inactive
outcome [8]: inactive

Cc1cc(C)n(CO)n1
Potency [1]: inactive
Potency [2]: inactive
Potency [3]: inactive
Potency [9]: inactive
outcome [5]: inactive
outcome [7]: inactive
outcome [8]: inactive

CCC(C)C1N=C(C)C(C)S1 (configuration not stated)
Potency [1]: inactive
Potency [2]: inactive
Potency [3]: inactive
outcome [5]: inactive
outcome [6]: inactive
outcome [8]: inactive

O=c1[nH][nH]c2ccccc12
Potency [1]: inactive
Potency [2]: inactive
Potency [3]: inactive
outcome [5]: inactive
outcome [6]: inactive
outcome [7]: inactive
outcome [8]: inactive

C[C@H](N)C(=O)N[C@@H](C)C(=O)NC1[C@H]2CN(c3nc4c(cc3F)c(=O)c(C(=O)O)cn4-c3ccc(F)cc3F)C[C@@H]12 (some centres not stated)
Potency [1]: inactive
Potency [2]: inactive
Potency [3]: inactive
outcome [5]: inactive
outcome [6]: inactive
outcome [8]: inactive

COc1cc(CNC(=O)CCCC/C=C/C(C)C)ccc1O
Potency [1]: inactive
Potency [2]: inactive
Potency [3]: inactive
Potency [10]: 53 µM (active)
outcome [6]: inactive
outcome [8]: inactive

Cc1nc(C)c(C)nc1C
Potency [1]: inactive
Potency [2]: inactive
Potency [3]: inactive
Potency [9]: 30.6 µM (active)
outcome [5]: inactive
outcome [6]: inactive
outcome [8]: inactive

COc1ccc(/C=C/S(=O)(=O)NC(=O)c2ccc(C)cc2Cl)cc1
Potency [1]: inactive
Potency [3]: inactive
outcome [5]: inactive
outcome [6]: inactive
outcome [7]: inactive
outcome [8]: inactive

CCCCCCCCOCCCN
Potency [1]: inactive
Potency [3]: inactive
Potency [10]: inactive
Potency [4]: inactive
outcome [6]: inactive
outcome [7]: inactive
outcome [8]: inactive

Clc1cc(Cl)c2c(c1)N=C1CCCCCN1C2
Potency [1]: inactive
Potency [3]: inactive
Potency [4]: inactive
Potency [9]: inactive
outcome [5]: inactive
outcome [6]: inactive
outcome [8]: inactive

CCOC(C)OCC
Potency [2]: inactive
Potency [3]: inactive
Potency [10]: inactive
Potency [4]: inactive
Potency [9]: inactive
outcome [5]: inactive
outcome [6]: inactive
outcome [7]: inactive
outcome [8]: inactive

CCn1nc(Cc2ccccc2)cc1C1CCN(C[C@H]2C[C@H](N(C)[C@@H](C(=O)O)C(C)C)C[C@@H]2c2cccc(F)c2)CC1
Potency [1]: inactive
Potency [2]: inactive
Potency [4]: inactive
Potency [9]: inactive
outcome [6]: inactive
outcome [8]: inactive

O=C(O)c1ccc(O)c(O)c1
Potency [1]: inactive
Potency [2]: inactive
Potency [10]: inactive
Potency [4]: inactive
Potency [9]: inactive
outcome [5]: inactive
outcome [6]: inactive
outcome [7]: inactive
outcome [8]: inactive

CC(C)C/C=C(\C=O)c1ccccc1
Potency [1]: inactive
Potency [3]: inactive
Potency [10]: inactive
Potency [9]: inactive
outcome [6]: inactive
outcome [7]: inactive
outcome [8]: inactive

O=Cc1ccc(Cl)c([N+](=O)[O-])c1
Potency [1]: inactive
Potency [2]: inactive
Potency [9]: inactive
outcome [5]: inactive
outcome [6]: inactive
outcome [7]: inactive
outcome [8]: inactive

COC(=O)C(C)(C)C
Potency [1]: inactive
Potency [2]: inactive
Potency [10]: inactive
outcome [5]: inactive
outcome [6]: inactive
outcome [7]: inactive
outcome [8]: inactive

CC(=O)Oc1cccc2c1C(=O)c1c(OC(C)=O)cc(C(=O)O)cc1C2=O
Potency [1]: inactive
Potency [2]: 29.8 µM (active)
outcome [5]: inactive
outcome [6]: inactive
outcome [8]: inactive

CCN(CC)CC(=O)OCC(=O)[C@@]1(O)CC[C@H]2[C@@H]3CCC4=CC(=O)CC[C@]4(C)[C@H]3[C@@H](O)C[C@@]21C
Potency [1]: inactive
Potency [2]: inactive
Potency [4]: inactive
Potency [9]: inactive
outcome [5]: inactive
outcome [6]: inactive
outcome [7]: inactive
outcome [8]: inactive

O=C(O)c1cccc(C(=O)O)c1C(=O)O
Potency [1]: inactive
Potency [2]: inactive
Potency [10]: inactive
Potency [4]: inactive
outcome [5]: inactive
outcome [6]: inactive
outcome [8]: inactive

C[C@H](CN1CCCC1)C(=O)c1ccc(C(F)(F)F)cc1
Potency [2]: inactive
Potency [3]: inactive
Potency [10]: inactive
Potency [4]: inactive
Potency [9]: inactive
outcome [5]: inactive
outcome [6]: inactive
outcome [7]: inactive
outcome [8]: inactive

CCC(CC)C(=O)O
Potency [2]: inactive
Potency [3]: inactive
Potency [10]: inactive
Potency [4]: inactive
Potency [9]: inactive
outcome [5]: inactive
outcome [6]: inactive
outcome [7]: inactive
outcome [8]: inactive

CC(C)(O)C(=O)O
Potency [2]: inactive
Potency [3]: inactive
Potency [10]: inactive
Potency [4]: inactive
Potency [9]: inactive
outcome [5]: inactive
outcome [6]: inactive
outcome [7]: inactive

CC(=O)OCC(=O)[C@@]1(O)CC[C@H]2[C@@H]3CCC4=CC(=O)C=C[C@]4(C)[C@@]3(F)[C@@H](O)C[C@@]21C
Potency [1]: inactive
Potency [2]: inactive
Potency [9]: inactive
outcome [5]: inactive
outcome [6]: inactive
outcome [7]: inactive
outcome [8]: inactive

O=C1c2ccccc2C(=O)C1c1ccc2ccccc2n1
Potency [1]: inactive
Potency [3]: inactive
Potency [10]: inactive
Potency [4]: inactive
Potency [9]: inactive
outcome [5]: inactive
outcome [6]: inactive
outcome [8]: inactive

CO[C@@H]1COCC[C@@H]1N[C@@H]1CC[C@@](C(=O)N2CCc3ncc(C(F)(F)F)cc3C2)(C(C)C)C1
Potency [1]: inactive
Potency [2]: inactive
Potency [4]: inactive
outcome [5]: inactive
outcome [6]: inactive
outcome [7]: inactive
outcome [8]: inactive

O=C(N[C@@H](Cc1ccccc1)[C@@H](O)C(=O)N1C[C@@H](O)[C@@H](O)C1)c1cc2cc(Cl)ccc2[nH]1
Potency [1]: inactive
Potency [2]: inactive
Potency [3]: inactive
outcome [6]: inactive
outcome [8]: inactive

O=C1c2ccccc2C(=O)C1c1ccc2cc(S(=O)(=O)O)cc(S(=O)(=O)O)c2n1
Potency [1]: inactive
Potency [2]: 26.3 µM (active)
Potency [4]: 20.9 µM (active)
outcome [5]: inactive
outcome [6]: inactive
outcome [7]: inactive
outcome [8]: inactive

Reference: PubChem BioAssay (Tox21)
